# Measurements: PubChem BioAssay (NCATS)
# Inconclusive results are not listed. Calls of active or inactive are those of the source. Calls follow the shape of the dose curve; as a rule, active = well fitted inhibition curve with a large enough effect; inconclusive = small, poorly fitted or top-dose-only effect; inactive = flat fitted curve, though single readings scatter.
# Test system: CRL-7250
# Assay: Cytotoxic Profiling of Annotated Libraries Using Quantitative High-Throughput Screening (AID 1296008); also: nearly all actives have a fitted effect of over 60% in size
# Conditions: Five cell lines viability, CellTiter-Glo ATP luminescence, 48-72 h; max response: stronger effect = lower value
# In short: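 Compounds were pin-transferred onto cells and incubated 48 or 72 hr at 37 degree Celsius, 95% humidity. CellTiter-Glo was added, plates sat 10 min at room temperature, then ATP-coupled luminescence was imaged as the viability read-out.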
# % is scaled to controls: 0 for no effect and ±100 for the full control effect; potency is read from the fitted curve at half-maximal effect.
SMILES,max response,Potency
COc1cc(Br)c(S(=O)(=O)Nc2ccc(C(F)(F)F)c(O[C@@H]3CCN(C)C3)c2)cc1OC,-0.0326% (inactive),
CC(C)[C@H]1CC[C@@]2(O)COC(=O)[C@H]2[C@@H]1/C=C(\CO)C(=O)O,-25.6% (inactive),
C/C=C1\[C@H](O[C@@H]2O[C@H](CO)[C@@H](O)[C@H](O)[C@H]2O)OC=C(C(=O)OC)[C@H]1CC(=O)O,-9.39% (inactive),
C=CCC1=C[C@]2(OC)[C@H](C)[C@@H](c3ccc(O)c(OC)c3)O[C@]2(OC)CC1=O,-0.729% (inactive),
C=C1CC[C@@H]2[C@](C)(CO[C@@H]3O[C@H](CO)[C@@H](O)[C@H](O)[C@H]3O)[C@H](O)CC[C@@]2(C)[C@@H]1C/C=C1/C(=O)OC[C@H]1O,4.42% (inactive),
C/C1=C\CCC2=C[C@@H](OC2=O)c2c(C)coc2C1,1.59% (inactive),
CC(C)=CCC/C(C)=C/CCC1(C)Oc2c(c(O)cc3c2CN(C(CCC(=O)O)C(=O)O)C3=O)CC1O (centres undefined),-8.75% (inactive),
C=C(C)[C@@H]1CC[C@]2(C)CC[C@]3(C)[C@H](CC[C@@H]4[C@@]5(C)CC[C@@H](O)C(C)(C)[C@@H]5CC[C@]43C)[C@@H]12,-1.57% (inactive),
CC1(C)CC[C@]23CO[C@@]4(CCC5[C@@]6(C)CC[C@H](O[C@@H]7OC[C@H](O[C@@H]8O[C@H](CO)[C@@H](O)[C@H](O)[C@H]8O)[C@H](O)[C@H]7O[C@@H]7O[C@H](CO)[C@@H](O[C@@H]8O[C@H](CO)[C@@H](O)[C@H](O)[C@H]8O)[C@H](O)[C@H]7O)[C@@](C)(CO)C6CC[C@@]5(C)[C@]4(C)C[C@H]2OC2OCC(O)C(O)C2O)C3C1 (some centres undefined),,1550 nM (active)
